“And” between values parts separate entries of the source, which are not always exact repeats. Equal entries are not always repeated. The source made the active and inactive calls. The calls were made as follows: active = hit-call score of the fitted dose curve at least 0.9, where 1 is the maximum; inactive = score below 0.9.
experiment: BSK_hDFCGF_SRB: Viability Assessment in the BioMAP Diversity Plus: hDFCGF Assay (AID 2283061); details: primary human foreskin fibroblasts;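 also: cells exposed to compound for 24 h before the read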
Protocol: BSK_hDFCGF is a cell-based, multiplexed-readout assay that uses foreskin fibroblast, a human skin primary cell, with measurements taken at 24 hours after chemical dosing in a 96-well plate.BSK_hDFCGF_SRB is an assay component measured in the BSK_hDFCGF assay. It measures 0.1% sulforhodamine related to cell death using Sulforhodamine staining technology.Data from the assay component BSK_hDFCGF_SRB was analyzed into 1 assay endpoint. This assay endpoint, BSK_hDFCGF_SRB, was analyzed with bidirectional fitting relative to DMSO as the negative control and baseline of activity. Using a type of viability reporter, gain or loss-of-signal activity can be used to understand changes in the signaling. Furthermore, this assay endpoint can be referred to as a primary readout, because this assay has produced multiple assay endpoints where this one serves a signaling function. To generalize the intended target to other relatable targets, this assay endpoint is annotated to the cell morphology intended target family, where the subfamily is cell conformation.
The levels of cell surface (or secreted, indicated by the prefix "s") biomarker endpoints were measured by ELISA. Overt cytotoxicity to cells in confluent adherent cultures (all systems other than the BT system) was assessed by measuring total protein levels using sulforhodamine B (SRB) staining in parallel cultures at the time of biomarker measurements, indicated as SRB endpoints. For proliferation assays for adherent cell types, individual cell types are cultured at sub-confluence and relative cell numbers quantified by SRB staining at time points optimized for each system (48 h: 3C and CASM3C systems; 72 h: BT and HDF3CGF systems; 96 h: SAg system). SRB was performed by staining cells with 0.1% SRB after fixation with 10% TCA and reading wells at 560 nm.Viability and proliferation of PBMC (T cells) was quantified by Alamar Blue reduction for the SAg and BT systems. For PBMC viability (referred to as PBMC Cytotoxicity within the assay endpoint names), cells were plated (75,000/well in a 96-well plate) and then chemical samples added for 1 h before addition of activators, SEB and TSST-1 (20 ng/mL final concentration each). Cells were incubated for 90 h. Then, Alamar Blue (20 uL/well) (Invitrogen, Cat DAL1100) was added for 6 h, and the plates were read with a fluorescence microplate reader at 546/580 nm (excitation/emission). For PBMC proliferation, cells were plated and activated as above but incubated for only 16 h prior to addition of Alamar Blue. Plates were read after 6 h.

SMILES | outcome | AC50
COC(=O)C=C(C)OP(=O)(OC)OC | inactive | 
CCOc1cc(Oc2ccc(C(F)(F)F)cc2Cl)ccc1[N+](=O)[O-] | inactive | 
O=C(Nc1ccccc1)Nc1ccnc(Cl)c1 | inactive | 
C#CCOS(=O)OC1CCCCC1Oc1ccc(C(C)(C)C)cc1 (stereo not given) |  | 3.73 µM (active)
O=C(O)c1nc(Cl)ccc1Cl | inactive | 
CCCC1COC(Cn2cncn2)(c2ccc(Cl)cc2Cl)O1 (stereo not given) | inactive | 
CCCCNC(=O)n1c(NC(=O)OC)nc2ccccc21 | inactive | 
CNC(=O)ON=CC(C)(C)SC | inactive | 
O=C(O)COc1nc(Cl)c(Cl)cc1Cl | inactive | 
CS/C(C)=N/OC(=O)N(C)SN(C)C(=O)O/N=C(\C)SC |  | 11.7 µM (active)
CNC(=S)S | inactive | 
CCOC(=O)CC(SP(=S)(OC)OC)C(=O)OCC (stereo not given) | inactive | 
CCON=C(CC)C1=C(O)CC(c2c(C)cc(C)cc2C)CC1=O (stereo not given) | inactive | 
CCc1nn(C)c(C(=O)NCc2ccc(C(C)(C)C)cc2)c1Cl |  | 27.5 µM (active)
COC(=O)c1ccccc1C(=O)OC | inactive | 
CCOP(=S)(OCC)SCn1c(=O)oc2cc(Cl)ccc21 | inactive | 
CC(C)C1(C)N=C(c2nc3ccccc3cc2C(=O)O)NC1=O (stereo not given) | inactive | 
OC(c1ccc(Cl)cc1)(c1cncnc1)c1ccccc1Cl (stereo not given) | inactive | 
CN(C)C(=S)SSC(=S)N(C)C |  | 4.96 µM (active)
CCNc1nc(Cl)nc(NC(C)C)n1 | inactive | 

SMILES | outcome | AC50
C=CC1(C)OC(=O)N(c2cc(Cl)cc(Cl)c2)C1=O (stereo not given) | inactive | 
C=CCC1=C(C)[C@@H](OC(=O)[C@@H]2[C@@H](C=C(C)C)C2(C)C)CC1=O |  | 34.9 µM (active)
COc1nc(C)nc(NC(=O)NS(=O)(=O)c2ccccc2Cl)n1 | inactive | 
COC(=O)N(OC)c1ccccc1COc1ccn(-c2ccc(Cl)cc2)n1 |  | 13.4 µM (active)
Cc1ccc(-c2c(Cl)nc(C#N)n2S(=O)(=O)N(C)C)cc1 |  | 14.5 µM (active)
N#CC(CCc1ccc(Cl)cc1)(Cn1cncn1)c1ccccc1 (stereo not given) | inactive | 
CCCCNC(=O)OCC#CI |  | 12.4 µM (active) and 3.49 µM (active)
CCNc1nc(Cl)nc(NCC)n1 | inactive | 
CCOC(=O)C(Cl)Cc1cc(-n2nc(C)n(C(F)F)c2=O)c(F)cc1Cl (stereo not given) | inactive | 
CCCN(CCC)c1c([N+](=O)[O-])cc(S(N)(=O)=O)cc1[N+](=O)[O-] |  | 21.1 µM (active) and 29.3 µM (active) and 31.4 µM (active)
CCCCC(CC)COC(=O)c1ccccc1C(=O)OCC(CC)CCCC (stereo not given) | inactive | 
Fc1ccc(Oc2ccnc3cc(Cl)cc(Cl)c23)cc1 |  | 15.3 µM (active)
CC(C)Oc1cc(-n2nc(C(C)(C)C)oc2=O)c(Cl)cc1Cl |  | 28.6 µM (active)
N#Cc1nn(-c2c(Cl)cc(C(F)(F)F)cc2Cl)c(N)c1S(=O)C(F)(F)F (stereo not given) | inactive | 
N#Cc1cc(Br)c(O)c(Br)c1 | inactive | 
Cc1cc(Cl)ccc1OCC(=O)O | inactive | 
CC(Oc1ccc(Cl)cc1Cl)C(=O)O (stereo not given) | inactive | 
C=CCC1=C(C)C(OC(=O)C2C(C=C(C)C)C2(C)C)CC1=O (stereo not given) |  | 32.4 µM (active) [middle of 4 runs]
COC(=O)C(C)Oc1ccc(Oc2ccc(Cl)cc2Cl)cc1 (stereo not given) | inactive | 
Cc1c(F)c(F)c(COC(=O)C2C(/C=C(\Cl)C(F)(F)F)C2(C)C)c(F)c1F (stereo not given) | inactive | 

From PubChem BioAssay (EPA / NIEHS)
